Source: publication PMC7862700, “An all-to-all approach to the identification of sequence-specific readers for epigenetic DNA modifications on cytosine”

Tests used:
Test in all cases: DAPPL (digital affinity profiling via proximity ligation, sequencing); 10 mM Tris-HCl pH 7.5, 50 mM NaCl, 1 mM DTT, 4% glycerol, room temperature, 30 min; GST-TFs on glutathione beads, 16-mer random dsDNA library, 0.1% formaldehyde crosslink after washing; high values mean tight binding
Conditions in all cases: protein: recombinant; tags: N-terminal GST; dsDNA, one strand shown
FEV = target: T1, FEV (Homo sapiens, UniProt Q99581 1-238)
T1 sequence: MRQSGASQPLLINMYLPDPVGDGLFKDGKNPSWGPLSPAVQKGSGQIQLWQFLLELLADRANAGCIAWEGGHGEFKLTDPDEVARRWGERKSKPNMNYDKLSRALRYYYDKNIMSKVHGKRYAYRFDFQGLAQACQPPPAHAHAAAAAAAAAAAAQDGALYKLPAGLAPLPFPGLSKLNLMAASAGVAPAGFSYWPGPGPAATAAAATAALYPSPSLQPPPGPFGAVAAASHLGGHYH
Summary of the method: (§1)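 Binding signal is given per hexamer as its read frequency for a factor divided by its frequency in the tag-only sample. GST-fused human transcription factors were expressed in yeast, captured on glutathione beads, barcoded with DNA and pooled with that sample, then incubated with 200 nmole of a 16-mer random double-stranded DNA library in Tris/NaCl/DTT/glycerol buffer for 30 min at room temperature. The pools were then washed, crosslinked, proximity-ligated, amplified by PCR and sequenced on an Illumina NextSeq500.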

ETV5 = ETV5 (Homo sapiens, UniProt P41161 1-510)
Sequence of ETV5 (P41161 whole entry): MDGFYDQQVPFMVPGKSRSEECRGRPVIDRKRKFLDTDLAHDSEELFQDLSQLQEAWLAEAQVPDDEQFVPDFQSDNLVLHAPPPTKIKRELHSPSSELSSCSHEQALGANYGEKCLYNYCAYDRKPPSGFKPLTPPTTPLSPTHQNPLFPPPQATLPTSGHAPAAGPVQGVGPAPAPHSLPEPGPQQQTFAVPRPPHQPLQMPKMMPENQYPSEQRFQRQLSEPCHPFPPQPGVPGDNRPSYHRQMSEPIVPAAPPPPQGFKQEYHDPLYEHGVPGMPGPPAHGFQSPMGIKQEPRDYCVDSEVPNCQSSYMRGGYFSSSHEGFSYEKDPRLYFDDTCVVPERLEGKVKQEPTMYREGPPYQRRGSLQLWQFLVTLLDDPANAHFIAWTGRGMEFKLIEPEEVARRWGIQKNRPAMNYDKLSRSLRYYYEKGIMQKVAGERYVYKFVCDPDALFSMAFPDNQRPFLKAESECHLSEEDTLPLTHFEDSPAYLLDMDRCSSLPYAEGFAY
Summary of the method: as §1

SPIC = target: T2, SPIC (Homo sapiens, UniProt Q8N5J4 1-248)
T2 sequence: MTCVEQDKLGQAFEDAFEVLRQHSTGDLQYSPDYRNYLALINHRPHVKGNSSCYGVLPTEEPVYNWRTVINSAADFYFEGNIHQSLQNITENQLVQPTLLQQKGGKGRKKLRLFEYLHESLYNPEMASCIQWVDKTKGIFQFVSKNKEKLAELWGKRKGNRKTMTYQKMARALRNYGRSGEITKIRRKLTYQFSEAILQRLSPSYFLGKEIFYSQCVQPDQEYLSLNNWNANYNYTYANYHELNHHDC
Summary of the method: as §1

ELF4 = ELF4 (Homo sapiens, UniProt Q99607 1-663)
Sequence of ELF4 (Q99607 whole entry): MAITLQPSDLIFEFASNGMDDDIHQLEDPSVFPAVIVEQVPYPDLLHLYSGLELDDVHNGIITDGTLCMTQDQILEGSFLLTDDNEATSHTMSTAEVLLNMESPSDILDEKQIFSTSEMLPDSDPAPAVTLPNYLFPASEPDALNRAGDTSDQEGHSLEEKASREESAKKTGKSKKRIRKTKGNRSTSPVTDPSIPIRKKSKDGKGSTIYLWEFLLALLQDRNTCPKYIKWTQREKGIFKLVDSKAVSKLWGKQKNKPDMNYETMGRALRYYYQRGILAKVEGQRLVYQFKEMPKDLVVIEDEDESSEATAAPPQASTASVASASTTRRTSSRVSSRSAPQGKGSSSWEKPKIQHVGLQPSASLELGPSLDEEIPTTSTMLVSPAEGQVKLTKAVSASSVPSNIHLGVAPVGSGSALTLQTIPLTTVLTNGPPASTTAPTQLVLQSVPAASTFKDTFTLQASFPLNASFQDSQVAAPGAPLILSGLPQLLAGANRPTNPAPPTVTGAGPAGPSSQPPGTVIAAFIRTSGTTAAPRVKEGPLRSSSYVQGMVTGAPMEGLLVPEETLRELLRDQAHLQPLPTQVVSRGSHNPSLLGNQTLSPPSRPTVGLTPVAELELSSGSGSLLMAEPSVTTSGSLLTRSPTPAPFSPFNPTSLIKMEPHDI
Summary of the method: as §1

ELK4 = target: T3, ELK4 (Homo sapiens, UniProt P28324-2 1-405)
T3 sequence: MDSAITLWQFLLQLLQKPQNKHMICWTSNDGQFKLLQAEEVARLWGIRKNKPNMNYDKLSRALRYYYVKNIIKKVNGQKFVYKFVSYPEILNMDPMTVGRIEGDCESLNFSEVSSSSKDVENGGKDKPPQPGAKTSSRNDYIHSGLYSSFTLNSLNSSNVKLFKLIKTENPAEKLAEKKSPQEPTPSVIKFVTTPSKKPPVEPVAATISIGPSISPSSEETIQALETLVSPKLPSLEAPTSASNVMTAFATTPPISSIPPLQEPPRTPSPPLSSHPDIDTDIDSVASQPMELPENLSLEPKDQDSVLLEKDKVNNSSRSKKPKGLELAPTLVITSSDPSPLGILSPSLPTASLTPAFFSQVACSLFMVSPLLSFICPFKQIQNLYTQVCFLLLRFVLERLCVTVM
Summary of the method: as §1

ETV2 = target: T4, ETV2 (Homo sapiens, UniProt O00321 1-342)
T4 sequence: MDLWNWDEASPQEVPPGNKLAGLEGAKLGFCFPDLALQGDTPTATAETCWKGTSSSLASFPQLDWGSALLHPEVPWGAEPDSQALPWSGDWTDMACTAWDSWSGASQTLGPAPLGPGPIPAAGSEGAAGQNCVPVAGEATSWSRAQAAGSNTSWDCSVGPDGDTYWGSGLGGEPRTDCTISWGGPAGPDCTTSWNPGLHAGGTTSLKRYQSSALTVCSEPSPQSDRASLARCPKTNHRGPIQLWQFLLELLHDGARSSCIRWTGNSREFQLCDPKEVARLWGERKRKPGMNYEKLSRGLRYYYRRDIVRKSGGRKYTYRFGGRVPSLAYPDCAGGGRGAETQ
Summary of the method: as §1

ELF3 = target: T5, ELF3 (Homo sapiens, UniProt P78545 1-371)
T5 sequence: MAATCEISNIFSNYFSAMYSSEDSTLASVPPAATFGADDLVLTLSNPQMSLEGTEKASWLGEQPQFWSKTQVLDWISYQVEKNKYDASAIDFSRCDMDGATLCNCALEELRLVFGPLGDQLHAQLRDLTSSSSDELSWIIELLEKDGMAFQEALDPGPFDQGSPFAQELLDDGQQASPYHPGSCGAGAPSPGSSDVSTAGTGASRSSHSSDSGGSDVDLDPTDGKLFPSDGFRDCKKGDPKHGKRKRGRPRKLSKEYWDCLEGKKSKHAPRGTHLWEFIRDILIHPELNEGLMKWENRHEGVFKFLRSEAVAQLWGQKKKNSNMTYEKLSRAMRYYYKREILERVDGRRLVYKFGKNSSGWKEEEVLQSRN
Summary of the method: as §1

ETV1 = ETV1 (Homo sapiens, UniProt P50549 1-477)
Sequence of ETV1 (P50549 whole entry): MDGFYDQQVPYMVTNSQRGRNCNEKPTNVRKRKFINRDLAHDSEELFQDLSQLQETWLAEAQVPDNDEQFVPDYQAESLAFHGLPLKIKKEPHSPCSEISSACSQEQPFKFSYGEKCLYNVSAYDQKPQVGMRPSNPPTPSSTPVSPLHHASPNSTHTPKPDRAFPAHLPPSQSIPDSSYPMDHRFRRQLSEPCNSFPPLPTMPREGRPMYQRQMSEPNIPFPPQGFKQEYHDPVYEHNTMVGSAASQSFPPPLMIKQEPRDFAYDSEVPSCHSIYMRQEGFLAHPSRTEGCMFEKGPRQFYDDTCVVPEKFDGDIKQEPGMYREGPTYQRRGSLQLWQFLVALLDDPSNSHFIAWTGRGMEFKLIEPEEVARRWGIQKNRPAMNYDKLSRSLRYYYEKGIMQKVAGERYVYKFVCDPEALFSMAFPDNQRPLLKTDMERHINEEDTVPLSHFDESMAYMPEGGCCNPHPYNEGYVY
Summary of the method: as §1

ERF = target: T6, ERF (Homo sapiens, UniProt P50548 1-548)
T6 sequence: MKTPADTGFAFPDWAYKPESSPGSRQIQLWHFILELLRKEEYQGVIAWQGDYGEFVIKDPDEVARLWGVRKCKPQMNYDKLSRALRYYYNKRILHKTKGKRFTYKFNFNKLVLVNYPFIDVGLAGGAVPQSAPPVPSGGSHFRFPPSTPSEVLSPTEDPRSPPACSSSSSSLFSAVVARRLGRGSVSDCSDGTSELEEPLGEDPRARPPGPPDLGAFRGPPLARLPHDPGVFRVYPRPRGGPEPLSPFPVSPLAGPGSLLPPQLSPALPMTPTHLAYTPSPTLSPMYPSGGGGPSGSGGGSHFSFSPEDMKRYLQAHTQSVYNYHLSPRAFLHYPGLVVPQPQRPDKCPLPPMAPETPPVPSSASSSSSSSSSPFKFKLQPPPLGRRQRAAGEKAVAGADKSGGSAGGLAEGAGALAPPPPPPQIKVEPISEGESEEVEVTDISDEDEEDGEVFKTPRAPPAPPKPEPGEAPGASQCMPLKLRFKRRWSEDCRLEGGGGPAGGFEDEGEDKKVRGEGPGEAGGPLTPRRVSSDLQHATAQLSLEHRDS
Summary of the method: as §1

ETV3L = target: T7, ETV3L (Homo sapiens, UniProt Q6ZN32 1-361)
T7 sequence: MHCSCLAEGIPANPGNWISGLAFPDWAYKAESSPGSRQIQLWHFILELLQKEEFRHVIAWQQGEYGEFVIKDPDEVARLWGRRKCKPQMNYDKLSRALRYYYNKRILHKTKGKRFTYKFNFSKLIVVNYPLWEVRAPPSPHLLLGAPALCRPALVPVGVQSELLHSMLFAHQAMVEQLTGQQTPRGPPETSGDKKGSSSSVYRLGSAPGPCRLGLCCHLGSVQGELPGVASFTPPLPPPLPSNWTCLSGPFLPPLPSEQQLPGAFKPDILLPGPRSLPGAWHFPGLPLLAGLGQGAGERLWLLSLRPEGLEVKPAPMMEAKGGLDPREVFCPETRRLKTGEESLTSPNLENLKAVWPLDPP
Summary of the method: as §1

ETS2 = target: T8, ETS2 (Homo sapiens, UniProt P15036 1-469)
T8 sequence: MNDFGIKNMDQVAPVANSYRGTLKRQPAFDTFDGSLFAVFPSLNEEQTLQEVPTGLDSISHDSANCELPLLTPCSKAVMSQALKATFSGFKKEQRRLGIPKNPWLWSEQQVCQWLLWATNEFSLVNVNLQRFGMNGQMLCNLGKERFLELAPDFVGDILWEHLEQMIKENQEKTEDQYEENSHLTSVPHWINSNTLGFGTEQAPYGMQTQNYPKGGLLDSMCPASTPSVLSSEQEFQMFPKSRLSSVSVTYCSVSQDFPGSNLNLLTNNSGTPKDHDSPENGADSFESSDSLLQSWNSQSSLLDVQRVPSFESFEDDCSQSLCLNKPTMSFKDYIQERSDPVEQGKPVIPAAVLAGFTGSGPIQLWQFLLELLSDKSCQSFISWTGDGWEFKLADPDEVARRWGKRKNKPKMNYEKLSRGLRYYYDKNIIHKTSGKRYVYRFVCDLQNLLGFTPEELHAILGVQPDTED
Summary of the method: as §1

SPDEF = target: T9, SPDEF (Homo sapiens, UniProt O95238 1-335)
T9 sequence: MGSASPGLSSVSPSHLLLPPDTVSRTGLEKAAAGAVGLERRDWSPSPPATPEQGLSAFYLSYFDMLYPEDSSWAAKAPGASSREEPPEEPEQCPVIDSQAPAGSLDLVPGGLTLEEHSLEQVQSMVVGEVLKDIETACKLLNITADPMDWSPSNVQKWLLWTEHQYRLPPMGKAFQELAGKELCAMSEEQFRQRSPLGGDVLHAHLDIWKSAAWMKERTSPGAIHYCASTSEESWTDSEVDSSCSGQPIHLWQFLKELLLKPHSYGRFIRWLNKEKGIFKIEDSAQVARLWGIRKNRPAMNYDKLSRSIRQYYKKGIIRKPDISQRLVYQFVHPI
Summary of the method: as §1

ETV7 = target: T10, ETV7 (Homo sapiens, UniProt Q9Y603 1-341)
T10 sequence: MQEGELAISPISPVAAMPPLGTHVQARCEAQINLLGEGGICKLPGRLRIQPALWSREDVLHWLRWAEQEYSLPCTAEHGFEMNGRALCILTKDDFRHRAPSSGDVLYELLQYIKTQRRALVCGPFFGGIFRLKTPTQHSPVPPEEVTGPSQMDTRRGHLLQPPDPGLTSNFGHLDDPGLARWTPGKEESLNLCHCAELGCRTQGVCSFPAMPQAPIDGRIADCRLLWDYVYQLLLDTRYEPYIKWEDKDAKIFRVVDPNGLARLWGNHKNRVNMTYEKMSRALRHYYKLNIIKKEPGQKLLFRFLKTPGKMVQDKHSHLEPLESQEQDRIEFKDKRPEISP
Summary of the method: as §1

ELF5 = target: T11, ELF5 (Homo sapiens, UniProt Q9UKW6-2 1-255)
T11 sequence: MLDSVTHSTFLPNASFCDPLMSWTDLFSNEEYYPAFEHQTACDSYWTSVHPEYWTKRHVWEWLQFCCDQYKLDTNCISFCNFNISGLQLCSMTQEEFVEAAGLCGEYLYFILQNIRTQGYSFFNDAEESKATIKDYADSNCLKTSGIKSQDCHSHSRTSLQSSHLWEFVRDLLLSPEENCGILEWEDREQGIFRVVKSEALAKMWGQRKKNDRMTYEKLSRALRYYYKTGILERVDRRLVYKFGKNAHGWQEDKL
Summary of the method: as §1

ETV3 = target: T12, ETV3 (Homo sapiens, UniProt P41162-2 1-143)
T12 sequence: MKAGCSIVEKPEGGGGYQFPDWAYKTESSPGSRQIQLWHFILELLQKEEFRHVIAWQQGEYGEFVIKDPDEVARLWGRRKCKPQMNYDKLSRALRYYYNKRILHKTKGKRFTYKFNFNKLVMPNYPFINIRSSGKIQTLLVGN
Summary of the method: as §1

ETV6 = ETV6 (Homo sapiens, UniProt P41212 1-452)
Sequence of ETV6 (P41212 whole entry): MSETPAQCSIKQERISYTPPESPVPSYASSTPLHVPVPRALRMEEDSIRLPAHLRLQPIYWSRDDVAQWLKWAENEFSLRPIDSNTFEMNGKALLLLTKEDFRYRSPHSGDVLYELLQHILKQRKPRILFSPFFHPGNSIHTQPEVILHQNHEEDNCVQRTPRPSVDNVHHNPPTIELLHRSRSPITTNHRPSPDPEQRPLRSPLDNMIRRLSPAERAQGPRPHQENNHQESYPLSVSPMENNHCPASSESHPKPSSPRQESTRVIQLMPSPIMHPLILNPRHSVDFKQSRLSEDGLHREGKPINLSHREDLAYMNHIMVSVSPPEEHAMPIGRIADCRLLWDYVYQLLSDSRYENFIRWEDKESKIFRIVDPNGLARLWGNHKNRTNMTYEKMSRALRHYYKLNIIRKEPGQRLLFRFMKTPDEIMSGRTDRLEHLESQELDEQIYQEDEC
Summary of the method: as §1

Row | Sequence | binding signal (FEV) | binding signal (ETV5) | binding signal (SPIC) | binding signal (ELF4) | binding signal (ELK4) | binding signal (ETV2) | binding signal (ELF3) | binding signal (ETV1) | binding signal (ERF) | binding signal (ETV3L) | binding signal (ETS2) | binding signal (SPDEF) | binding signal (ETV7) | binding signal (ELF5) | binding signal (ETV3) | binding signal (ETV6)
1 | CACAAC | 1.31 fold enrichment (6-mer frequency, TF over GST control) | 1.24 fold enrichment (6-mer frequency, TF over GST control) | 1.25 fold enrichment (6-mer frequency, TF over GST control) | 1.23 fold enrichment (6-mer frequency, TF over GST control) | 1.25 fold enrichment (6-mer frequency, TF over GST control) | 1.19 fold enrichment (6-mer frequency, TF over GST control) | 1.3 fold enrichment (6-mer frequency, TF over GST control) | 1.2 fold enrichment (6-mer frequency, TF over GST control) | 1.36 fold enrichment (6-mer frequency, TF over GST control) | 1.29 fold enrichment (6-mer frequency, TF over GST control) | 1.25 fold enrichment (6-mer frequency, TF over GST control) | 1.25 fold enrichment (6-mer frequency, TF over GST control) | 1.13 fold enrichment (6-mer frequency, TF over GST control) | 1.28 fold enrichment (6-mer frequency, TF over GST control) | 1.22 fold enrichment (6-mer frequency, TF over GST control) | 1.24 fold enrichment (6-mer frequency, TF over GST control)
2 | CCGGCC | 1.54 fold enrichment (6-mer frequency, TF over GST control) | 1.17 fold enrichment (6-mer frequency, TF over GST control) | 1.32 fold enrichment (6-mer frequency, TF over GST control) | 1.08 fold enrichment (6-mer frequency, TF over GST control) | 1.27 fold enrichment (6-mer frequency, TF over GST control) | 1.22 fold enrichment (6-mer frequency, TF over GST control) | 1.14 fold enrichment (6-mer frequency, TF over GST control) | 1.27 fold enrichment (6-mer frequency, TF over GST control) | 1.06 fold enrichment (6-mer frequency, TF over GST control) | 1.19 fold enrichment (6-mer frequency, TF over GST control) | 1.05 fold enrichment (6-mer frequency, TF over GST control) | 1.38 fold enrichment (6-mer frequency, TF over GST control) | 1.16 fold enrichment (6-mer frequency, TF over GST control) | 1.22 fold enrichment (6-mer frequency, TF over GST control) | 1.24 fold enrichment (6-mer frequency, TF over GST control) | 1.11 fold enrichment (6-mer frequency, TF over GST control)
3 | GCATCC | 1.73 fold enrichment (6-mer frequency, TF over GST control) | 1.68 fold enrichment (6-mer frequency, TF over GST control) | 1.53 fold enrichment (6-mer frequency, TF over GST control) | 1.43 fold enrichment (6-mer frequency, TF over GST control) | 1.28 fold enrichment (6-mer frequency, TF over GST control) | 1.39 fold enrichment (6-mer frequency, TF over GST control) | 1.53 fold enrichment (6-mer frequency, TF over GST control) | 1.55 fold enrichment (6-mer frequency, TF over GST control) | 1.43 fold enrichment (6-mer frequency, TF over GST control) | 1.56 fold enrichment (6-mer frequency, TF over GST control) | 1.61 fold enrichment (6-mer frequency, TF over GST control) | 2.71 fold enrichment (6-mer frequency, TF over GST control) | 1.43 fold enrichment (6-mer frequency, TF over GST control) | 1.64 fold enrichment (6-mer frequency, TF over GST control) | 1.62 fold enrichment (6-mer frequency, TF over GST control) | 1.57 fold enrichment (6-mer frequency, TF over GST control)
